{"source": "PubChem BioAssay AID779", "about": "(Sanford-Burnham Center for Chemical Genomics, 2007)", "note": "Active and inactive are the calls of the source. No rule for the calls is given here."}
{"assay": "PLAP enzyme activity inhibition – biochemical, colorimetric, counter-screen, dose response (AID 779)", "conditions": "colorimetric OD read-out"}
{"smiles": "COc1cc(/C=C2\\SC(=S)N(Nc3ccccc3)C2=O)cc(OC)c1OC", "IC50": "> 50 µM (inactive)"}
{"smiles": "CCOc1ccc(/C=C/C2=Cc3c(sc(NC(=O)CSc4n[nH]c(N)n4)c3C#N)C(C)(C)C2)cc1", "IC50": "> 50 µM (inactive)"}
{"smiles": "C=CCn1c(=O)/c(=C/c2cc(OC)c(OC)c(OC)c2)s/c1=C(/C#N)c1nc2ccccc2n1C", "IC50": "> 50 µM (inactive)"}
{"smiles": "Oc1c(C=C2N=c3ccccc3=N2)sc(=S)n1-c1ccc(F)cc1", "IC50": "> 50 µM (inactive)"}
{"smiles": "CCOC(=O)c1c(C)oc2c1c(C(c1cccnc1)N1CCOCC1)c(O)c1ccccc12", "note": "(stereo unspecified)", "IC50": "> 50 µM (inactive)"}
{"smiles": "COc1ccc2sc3ccccc3c(=O)c2c1OC", "IC50": "> 50 µM (inactive)"}
{"smiles": "COc1cc(C(Nc2ccccn2)c2ccc3ccc(C)nc3c2O)cc(OC)c1O", "note": "(stereo unspecified)", "IC50": "> 50 µM (inactive)"}
{"smiles": "Cc1cc(C)n(CNc2nc(C(F)(F)F)cs2)n1", "IC50": "> 50 µM (inactive)"}
{"smiles": "O=C1CCCC2=C1C(c1ccco1)Nc1ccc3ccccc3c12", "note": "(stereo unspecified)", "IC50": "> 50 µM (inactive)"}
{"smiles": "Cn1c(=O)[nH]c(=O)c2c1nc1n2CCN1Cc1ccccc1", "IC50": "> 50 µM (inactive)"}
{"smiles": "CCCCCn1nc(-c2ccccc2)c2nc3ccccc3nc21", "IC50": "> 50 µM (inactive)"}
{"smiles": "COc1cc(NC(=O)c2ccc(COCC(F)(F)F)cc2)cc(OC)c1OC", "IC50": "> 50 µM (inactive)"}
{"smiles": "CCOC(=O)c1cc(-c2ccc(/C=C3/C(=O)NC(=O)C(C#N)=C3C)o2)ccc1Cl", "IC50": "> 50 µM (inactive)"}
{"smiles": "Cn1cc([N+](=O)[O-])c(C(=O)Nc2ccc3c(c2)OCCO3)n1", "IC50": "> 50 µM (inactive)"}
{"smiles": "Cc1ccsc1/C=C/C1=Cc2c(sc(NC(=O)CSc3n[nH]c(N)n3)c2C#N)C(C)(C)C1", "IC50": "> 50 µM (inactive)"}
{"smiles": "COc1cccc(C2(CSc3nnc(-c4cc(OC)c(OC)c(OC)c4)o3)OCCO2)c1", "IC50": "> 50 µM (inactive)"}
{"smiles": "CSc1nc(SCCO)c2sc3nc(-c4ccco4)c4c(c3c2n1)CC(C)(C)OC4", "IC50": "> 50 µM (inactive)"}
{"smiles": "Cc1ccc(C)c(OCc2nnc(N)s2)c1", "IC50": "> 50 µM (inactive)"}
{"smiles": "CCC(C)N1C(=O)/C(=C/c2c(NCCCOC(C)C)nc3c(C)cccn3c2=O)SC1=S", "note": "(stereo unspecified)", "IC50": "> 50 µM (inactive)"}
{"smiles": "COc1ccc(OC)c(NC(=O)CSc2nc3ccccc3cc2Cc2ccccc2)c1", "IC50": "> 50 µM (inactive)"}
{"smiles": "O=C(Nc1cccc2ccccc12)/C(=C/c1ccc([N+](=O)[O-])cc1)NC(=O)c1ccccc1", "IC50": "> 50 µM (inactive)"}
{"smiles": "CSc1ccccc1N=Cc1nc(-c2ccccc2)oc1O", "IC50": "> 50 µM (inactive)"}
{"smiles": "CCNc1ccc(Br)cc(C(=O)/C=C/c2ccc3c(c2)OCO3)c1=O", "IC50": "> 50 µM (inactive)"}
{"smiles": "Cc1ccc(CNC(=O)CN2CCC(C(N)=O)CC2)cc1", "IC50": "> 50 µM (inactive)"}
{"smiles": "CCSc1nnc(-c2sc3nnc(-c4ccccc4)c(-c4ccccc4)c3c2N)o1", "IC50": "> 50 µM (inactive)"}
{"smiles": "O=C1/C(=C\\c2ccco2)SC(=S)N1Cc1ccccc1", "IC50": "> 50 µM (inactive)"}
{"smiles": "CCN(CC)C(=O)CSc1nc2cc(OC)c(OC)cc2c(=O)n1Cc1ccc(Cl)cc1", "IC50": "> 50 µM (inactive)"}
{"smiles": "COC(=O)Sc1nnc(-c2ccc(Br)cc2)o1", "IC50": "> 50 µM (inactive)"}
{"smiles": "N#Cc1sc2nc(-c3cccs3)cc(-c3ccccc3)c2c1N", "IC50": "> 50 µM (inactive)"}
{"smiles": "CCOC(=O)N1CCN(C(=O)CSc2nnc(-c3c[nH]c4ccccc34)n2CCOC)CC1", "IC50": "> 50 µM (inactive)"}
{"smiles": "O=C(CCN1C(=O)/C(=C/C=C/c2ccccc2)SC1=S)Nc1nccs1", "IC50": "> 50 µM (inactive)"}
